Rows were chosen to be rich in hits. Some 2.9% of all compounds tested hit in one or more screens of this group.
pPAFAH inh: pPAFAH enzyme inhibitors, primary screen, biochemical, fluorescence polarization, human; Platelet-activating factor acetylhydrolase (Homo sapiens), Q13093; recombinant pPAFAH, FP-rhodamine probe fluorescence polarization; inhibition, % at 3.39 µM; 1.5% of 330,000 active;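 active means inhibition above the mean inhibition across the screen plus 3 SD, cut at about 25% in these data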;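 further: inhibitors block binding of the rhodamine activity-based probe so polarization drops; 0% = enzyme with DMSO and 100% = wells lacking pPAFAH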
PAFAH2 FP inh: PAFAH2 enzyme inhibitors, primary screen, biochemical, fluorescence polarization, human; Platelet-activating factor acetylhydrolase 2, cytoplasmic (Homo sapiens), Q99487; recombinant PAFAH2, FP-rhodamine activity probe; inhibition, % at 3.39 µM; 0.99% of 340,000 active;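 active means inhibition above the mean over all tested compounds plus 3 SD, cut at about 30% in these data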;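 further: inhibitors block probe labeling of enzyme so polarization drops; 0% = enzyme with DMSO and 100% = wells lacking PAFAH2 protein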
PAFAH1B2 FP inh: PAFAH1B2 enzyme inhibitors, primary screen, biochemical, fluorescence polarization, human | Platelet-activating factor acetylhydrolase IB subunit alpha2 (Homo sapiens), P68402 | recombinant PAFAH1B2, FP-rhodamine activity probe | inhibition, % at 3.39 µM | 1.2% of 340,000 active | AID 492953, 2010;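 active means inhibition above the mean of all tested compounds plus 3 SD, cut at about 24% in these data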;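 further: 0% = enzyme with DMSO and 100% = wells lacking PAFAH1B2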
Target sequence (P68402 whole entry, looked up): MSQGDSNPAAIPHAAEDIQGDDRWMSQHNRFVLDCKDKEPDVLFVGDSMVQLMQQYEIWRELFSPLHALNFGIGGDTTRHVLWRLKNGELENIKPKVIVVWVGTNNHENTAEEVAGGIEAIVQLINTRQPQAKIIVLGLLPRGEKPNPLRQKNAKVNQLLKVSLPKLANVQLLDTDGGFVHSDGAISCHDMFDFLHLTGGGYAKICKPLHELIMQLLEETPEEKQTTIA
PAFAH1B3 inh: PAFAH1B3 enzyme inhibitors, primary screen, biochemical, fluorescence polarization, human; inhibition, % at 3.39 µM; 0.28% of 340,000 active; recombinant PAFAH1B3, FP-rhodamine probe;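 active means inhibition above the screen-wide average of all tested compounds plus 3 SD, cut at about 25% in these data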;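 further: 0% = enzyme with DMSO only and 100% = wells lacking PAFAH1B3 protein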
Target sequence (Q15102 whole entry, looked up): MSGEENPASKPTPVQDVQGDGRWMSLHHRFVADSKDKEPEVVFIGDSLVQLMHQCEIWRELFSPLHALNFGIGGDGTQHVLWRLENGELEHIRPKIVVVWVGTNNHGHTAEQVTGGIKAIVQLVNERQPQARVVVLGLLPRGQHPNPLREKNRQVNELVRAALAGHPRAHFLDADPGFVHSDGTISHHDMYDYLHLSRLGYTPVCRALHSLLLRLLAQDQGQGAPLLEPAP
PME-1 inh: PME-1 inhibitors via competitive probe labeling, primary screen, biochemical, fluorescence polarization, FP-Rh probe, HTS. Protein phosphatase methylesterase 1 (Homo sapiens), Q9Y570. recombinant PME-1. inhibition, % at 5.9 µM. 0.53% of 320,000 active. AID 2130, 2009;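 active means inhibition above the campaign mean of all compounds plus 3 SD, cut at about 26% in these data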;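 further: competitive labeling of PME-1 active site by serine hydrolase directed probe; 0% = PME-1 with DMSO and 100% = wells lacking PME-1 enzyme; inhibitors block probe labeling so polarization falls and inhibition rises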
Fam108B counter: mouse Fam108B serine hydrolase inhibitors, primary screen, counter-screen for RBBP9 inhibitor project, biochemical, fluorescence polarization; 0.33% of 300,000 active; inhibition, % at 9.51 µM; recombinant Fam108B, FP-Rh probe fluorescence polarization;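 active means inhibition above the screen mean inhibition plus 3 SD, computed separately per campaign, cut at about 18% in these data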;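 further: inhibitors lower polarization as less probe binds the enzyme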
PAFAH2 confirm: PAFAH2 enzyme inhibitors, confirmation, biochemical, fluorescence polarization, human; shares compounds with PAFAH2 FP inh; recombinant PAFAH2, FP-rhodamine activity probe; inhibition, % at 3.39 µM; 65% of 2,300 active;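 active means mean inhibition over three repeats above a set limit taken from the earlier primary screen, cut at about 30% in these data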;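 further: inhibitor blocks binding of rhodamine activity probe so polarization falls; 0% = enzyme with DMSO and 100% = wells lacking PAFAH2 protein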
PAFAH1B3 conf FP: PAFAH1B3 enzyme inhibitors, confirmation, biochemical, fluorescence polarization, human | inhibition, % at 3.39 µM | AID 493032, 2011 | recombinant PAFAH1B3, FP-Rh activity-based probe | shares compounds with PAFAH1B3 inh | 30% of 390 active;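 active means average inhibition over triplicate runs above the hit cutoff set in the earlier primary screen, cut at about 25% in these data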;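 further: 0% = enzyme with DMSO and 100% = wells lacking PAFAH1B3 protein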
* marks the source's active call; other numbers are inactive results; . = no result shown; ! = not confirmed by another sample.

SMILES	pPAFAH inh	PAFAH2 FP inh	PAFAH1B2 FP inh	PAFAH1B3 inh	PME-1 inh	Fam108B counter	PAFAH1B3 conf FP	others
O=C(CN1C(=O)C2CCCCC2C1=O)Nc1cc([N+](=O)[O-])ccc1F (stereo unspecified)	3	-7	8	6	-5	.	.
COc1cc(OC)c(C(=O)Nc2ccc(S(=O)(=O)N3CCCCC3)cc2)cc1OC	7	5	6	30*	5	-2	25
Cc1cc(NC2=CC(=O)C(=O)c3ccccc32)no1	.	20	11	33*	.	.	34*
N=C1/C(=C\c2coc3ccccc3c2=O)C(=O)N=C2SC=CN12	8	10	2	2	15	9	.
O=C(COC(=O)C1CC2CCCC(C1)C2=O)Nc1ccccc1 (stereo unspecified)	2	64*	1	11	-4	.	.	PAFAH2 confirm=60*
CCN(CC(=O)Nc1c(F)cccc1F)C(=O)/C=C/c1ccc2c(c1)OCO2	-3	1	5	-4	0	-1	.
CCCCn1c(NC(=O)c2ccc(Br)o2)c(S(=O)(=O)c2ccccc2)c2nc3ccccc3nc21	-1	17	22	50*	5	8	9
Cn1nnnc1Sc1ncnc2scc(-c3ccc(Br)cc3)c12	11	-8	0	-4	.	.	.
Cc1ccc(C(=O)Nc2cccc3cccnc23)cc1C	5	-1	-6	6	-5	-1	.
CCOc1ccc2noc3c2c1C(=O)c1ccccc1-3	21	31*	18	19	17	14	.	PAFAH2 confirm=19
CC(C)(C)OC(=O)n1cc(C(=O)c2ccccc2O)cn1	0	84*	0	8	-4	-1	.	PAFAH2 confirm=69*
COc1ccc(OC)c(C(c2c(C)[nH][nH]c2=O)c2c(C)[nH][nH]c2=O)c1	-4	6	0	4	-4	-7	.
COc1cccc(/C=C/C(=O)OCC(=O)Nc2cccc(S(=O)(=O)N3CCCCC3)c2)c1OC	4	39*	-1	-1	-36	-28	.	PAFAH2 confirm=55*
Cc1ccc(-c2cc3c(nn2)-c2ccccc2C3=O)cc1	7	6	2	4	10	6	.
O=C1C(Cl)=C(Nc2ccc(O)cc2)C(=O)c2ccccc21	1	9	13	27*	21	12	18
O=C(NCc1ccco1)/C(=C\c1ccc(F)cc1)NC(=O)c1ccco1	-5	8	1	-3	-4	-1	.
Cc1csc(NC(=O)c2cccc(S(=O)(=O)N3CCN(C)CC3)c2)n1	-3	2	7	6	2	0	.
O=C(NC1CC1)c1cccc(NC(=O)c2cc(S(=O)(=O)N3CCOCC3)ccc2Cl)c1	.	1	7	-2	.	.	.
Cc1ccccc1C(=O)Nc1ccc(C(=O)NNC(=O)CCCOc2ccc(Cl)cc2Cl)cc1	4	-2	0	-4	-3	-7	.
CCOc1ccccc1NC(=O)CCS(=O)(=O)c1ccc(Br)cc1	2	4	10	0	2	1	.
Cc1ccc(C2=NOC(=O)/C2=C\C=C\c2ccccc2)cc1	.	16	12	36*	.	.	29*
COc1cccc(NC(=O)COc2coc(CN3CCc4ccccc4C3)cc2=O)c1	2	-2	3	5	-3	-3	.
O=C(COC(=O)c1ccc([N+](=O)[O-])s1)c1ccc[nH]1	17	15	7	33*	.	.	26*
CN1CCN(Cc2coc3c(Cl)cc(Cl)cc3c2=O)CC1	0	4	3	1	1	4	.
COc1ccc2[nH]c(C(=O)O)c(NS(=O)(=O)c3ccc(C)c(C)c3)c2c1	10	7	18	9	-2	6	.
SMILES	pPAFAH inh	PAFAH2 FP inh	PAFAH1B2 FP inh	PAFAH1B3 inh	PME-1 inh	Fam108B counter	PAFAH1B3 conf FP	others
O=C1c2ccccc2S(=O)(=O)N1CCCN1C(=O)c2ccccc2S1(=O)=O	.	-2	4	30*	.	.	8
COc1ccc(NC(=S)NC(=O)/C=C/c2ccco2)cc1	7	0	1	4	-1	-1	.
COc1cc(C(=O)N/C(=C\c2cn(C)c3ccccc23)C(=O)NCCCn2ccnc2)cc(OC)c1OC	5	9	4	6	2	1	.
Cc1ccc(C(=O)O)cc1N1C(=O)c2cccc3cc(Br)cc(c23)C1=O	5	2	3	57*	3	1	57*
Cc1ccc2nc(-c3ccccc3)oc(=O)c2c1	1	86*	0	4	-15	-6	.	PAFAH2 confirm=69*
Cc1ccc(C(=O)OCC(=O)Nc2cc(S(C)(=O)=O)ccc2Cl)cc1S(=O)(=O)N1CCCCC1	20	64*	-3	2	9	-4	.	PAFAH2 confirm=54*
O=C(O)c1cccc(NS(=O)(=O)c2ccc3nnn(O)c3c2)c1	2	-2	1	8	0	5	.
CCC(C)(C)C1CCC(NC(=O)c2ccc(S(=O)(=O)N3CCOCC3)cc2)CC1 (stereo unspecified)	3	7	9	-2	1	.	.
Cc1ccc(NC(=O)COC(=O)C2CC3C=CC2C3)cc1S(=O)(=O)N1CCCCC1 (stereo unspecified)	13	60*	5	19	5	-2	.	PAFAH2 confirm=52*
COc1cccc(/C=N/NC(=O)c2ccc([N+](=O)[O-])cc2Cl)c1O	6	10	3	27*	-2	0	15
CSc1ncccc1C(=O)OCC(=O)NC12CC3CC(CC(C3)C1)C2	5	72*	13	3	.	.	.	PAFAH2 confirm=72*
CCOc1ccc(CNC(=O)CN2C(=O)CSc3ccc(S(=O)(=O)N4CCOCC4)cc32)cc1OC	1	-2	2	1	-2	4	.
Cc1c(NC(=S)N/N=C/c2ccc(O)cc2)c(=O)n(-c2ccccc2)n1C	-7	12	2	1	-4	4	.
O=C1Nc2c(Cl)cc(Cl)cc2C1=O	.	13	16	43*	.	.	23
Cc1cccc(NC(=O)COC(=O)c2ccc3c(=O)n4c(nc3c2)CCC4)c1	-6	2	3	0	-5	-1	.
C[C@@H]1O[C@@H](Oc2c(-c3ccc(O)c(O)c3)oc3cc(O)cc(O)c3c2=O)[C@H](O)[C@H](O)[C@H]1O	3	-11	-4	27*!	.	.	17
COc1cc(NC(=O)c2cc(-c3ccccc3)nc3c2cnn3C(C)C)cc(OC)c1OC	4	-35	20	26*	.	.	21
O=c1c(O)c(-c2ccc(O)cc2)oc2cc(O)cc(O)c12	21	2	11	30*	12	5	24
COc1cc(NCCCNC(C)C)c2nccc(C)c2c1	.	0	13	40*	.	.	13
